This note sets out measurements from PubChem BioAssay (NCATS).

Inconclusive results are not listed. The source made the active and inactive calls. Unless noted, calls follow the shape of the dose curve; as a rule, active = well fitted inhibition curve with a large enough effect; inconclusive = small, poorly fitted or top-dose-only effect; inactive = flat fitted curve, though single readings scatter.

Assay [1] can be described thus: qHTS profiling for inhibitors of Plasmodium falciparum proliferation (AID 504749). Also: nearly all actives have a fitted effect of over 60% in size. Also: potency is read from the fitted curve at half-maximal effect.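 As to activity, negative = inhibition: 0% = DMSO vehicle and full inhibition = artemisinin control.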 Conditions: P. falciparum in erythrocytes, SYBR Green DNA, 72 h, at 28.7 µM (top of the series). Summed up: (§1)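 Each compound contacts P. falciparum-infected red blood cells for 72 h at 37 C; lysis buffer (Tris, EDTA, saponin, Triton X, SYBR Green I) is added and fluorescence measured next morning; values normalized to controls.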
On the technique in general: qHTS replaces the single test concentration by a dilution series.

The subject of assay [2] is 3D7. The description is as above. Conditions: P. falciparum in erythrocytes, SYBR Green DNA, 72 h; series mostly up to 28.7 µM. Summed up: as §1
For assay [3], the system named is 7G8. The description is as above. The note with it: P. falciparum in erythrocytes, SYBR Green DNA, 72 h; series mostly up to 28.7 µM. The gist of the method:
as §1

Assay [4] relates to AA1029. The description is as above. Conditions: P. falciparum in erythrocytes, SYBR Green DNA, 72 h; series mostly up to 28.7 µM. The gist of the method:
as §1

Assay [5] relates to AS120. The assay is described as above. The note with it: P. falciparum in erythrocytes, SYBR Green DNA, 72 h; series mostly up to 28.7 µM. The gist of the method: as §1
Assay [6] in a line: qHTS for identification of novel therapeutic agents for treatment of microphthalmiaassociated transcription factor (MiT) renal cell carcinoma (RCC) (AID 1963991). The note with it: CellTiter-Glo, 48 h, stronger effect = lower value. The gist of the method: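 Curves over 11 concentrations were fitted to CellTiter-Glo luminescence, scaled between empty wells (0%) and DMSO (100%) viability. Cells were UOK109, UOK124 and UOK145 TFE3-fusion RCC lines at 500/well, exposed 48 hours at 37 C.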

Assay [7] is described as follows: qHTS drug screen for cell cycle checkpoint inhibitors in PARPi-resistant BRCA-mutant ovarian cancer cell lines. (AID 1963452; calls by dose curve). The note with it: PEO1/OlaR viability, CellTiter-Glo luminescence, 96 h, stronger effect = lower value. The gist of the method: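 PEO1, PEO4 and PEO1/OlaR ovarian cancer cells, 600 per well, exposed 96 h at 37C to a dilution series. Viability read by CellTiter-Glo luminescence, normalized to DMSO and empty wells; activity summarized as Z-AUC.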

The mark [8] stands for this setting: TFE3-RCC UOK109 viability, measured here: UOK109 Z-AUC.
[9] abbreviates: TFE3-RCC viability, measured here: UOK124 Z-AUC.
The mark [10] stands for this setting: TFE3-RCC viability, measured here: UOK145 Z-AUC.

Consider `Cc1cn([C@H]2C[C@H](N=[N+]=[N-])[C@@H](CO)O2)c(=O)[nH]c1=O`, for which the activity, negative = inhibition in assay [1] (parasite line A) was -7.84% (inactive); in assay [1] (parasite line B), 9.23% (inactive). Moreover, the Potency entry in assay [2], in assay [3], in assay [4] and in assay [5] was “inactive” in each case.
Take `CC(C(=O)O)c1cccc(C(=O)c2ccccc2)c1` (centres undefined): the z-score in assay [6] (setting [8]) was 0.978; in assay [6] (setting [9]), 0.474; in assay [6] (setting [10]), 0.0276.
With `Cc1cc(C(C)(C)C)c(O)c(C)c1CC1=NCCN1`, the z-score in assay [6] (setting [8]) is 0.384; in assay [6] (setting [9]) it was 0.625; in assay [6] (setting [10]), 1.63. Also, the activity, negative = inhibition is -4.77% (inactive) in assay [1] (parasite line A) and -3.69% (inactive) in assay [1] (parasite line B). Also, the Potency result in assay [2], in assay [3], in assay [4] and in assay [5] was “inactive” each time.
With `CN(C)CCCN1c2ccccc2CCc2ccc(Cl)cc21`, the activity, negative = inhibition is -15.4% (inactive) in assay [1] (parasite line A) and -29.1% (inactive) in assay [1] (parasite line B). Moreover, in assay [2], the Potency result is “inactive”. Besides, the Potency in assay [3] was 5.01 µM (active).
For `CN(CCOc1ccc(NS(C)(=O)=O)cc1)CCc1ccc(NS(C)(=O)=O)cc1`, the z-score in assay [6] (setting [8]) was found to be 0.684; in assay [6] (setting [9]), 0.913; in assay [6] (setting [10]), 0.774. Moreover, the activity, negative = inhibition in assay [1] (parasite line A) was 1.37% (inactive); in assay [1] (parasite line B) it was 5.56% (inactive). Also, the Potency result in assay [2], in assay [3], in assay [4] and in assay [5] was “inactive” throughout.
As to `O=C(Nc1ccc([N+](=O)[O-])cc1Cl)c1cc(Cl)ccc1O`, the Z-AUC is -0.74 (inactive) in assay [7], -1.01 in assay [7] (measured here: PEO1 parental Z-AUC) and -1.03 in assay [7] (measured here: PEO4 Z-AUC). The Potency in assay [2] was 1.78 µM (active); in assay [3], 0.891 µM (active); in assay [5], 0.794 µM (active).
As to `Cn1ccc2cc3c(cc21)CCN3C(=O)Nc1cccnc1`, the Potency in assay [3] was 8.91 µM (active).
Turning to `CN1CCN2c3ccccc3Cc3ccccc3C2C1` (centres undefined), the activity, negative = inhibition in assay [1] (parasite line A) was 6.93% (inactive); in assay [1] (parasite line B), 3.33% (inactive). Moreover, the Potency result in assay [2], in assay [3], in assay [4] and in assay [5] was “inactive” in each case.
